Here are results for 1 compound from PubChem BioAssay AID493210 (National Center for Advancing Translational Sciences (NCATS), 2011).

The target in this assay is Aldehyde dehydrogenase 1A1 (Homo sapiens) (UniProt P00352). The assay is described as follows: Inhibitors of Aldehyde Dehydrogenase 1 (ALDH1A1): Followup Confirmation and Counterscreen. Particulars: purified ALDH1A1, NADH fluorescence, propionaldehyde/NAD+. The source says: Aldehyde dehydrogenase 1 (ALDH1A1) catalyzes the NAD+ dependent oxidation of a variety of endogenous and exogenous aldehydes to the corresponding carboxylic acids. The enzyme is the critical step in the metabolic activation of retinoic acid, which plays essential roles as nuclear receptor ligand. […] See [1] through for more information on ALDH1A1. Inhibition of ALDH1A1 activity was screened by utilizing propionaldehyde as an electron donor and NAD+ as an electron acceptor/cofactor. An increase in the fluorescence intensity due to conversion of NAD+ to NADH was used to measure the enzyme activity. See [5] for screening methodology used. References: [1] Manzer R, Qamar L, Estey T, Pappa A, Petersen DR, Vasiliou V. Molecular cloning and baculovirus expression of the rabbit corneal aldehyde dehydrogenase (ALDH1A1) cDNA. DNA Cell Biol. 2003 May;22(5):329-38. […] Quantitative high-throughput screening: a titration-based approach that efficiently identifies biological activities in large chemical libraries. […]
Buffer: 100 mM Hepes pH 7.5, 0.01% Tween 20. […] The plates were immediately transferred to and read twice on ViewLux High-throughput CCD imager (Perkin-Elmer) 20 minutes apart using 360 nm excitation and 450 nm emission fluorescence protocol. The fluorescence intensity difference between the second and the first time points was used to compute reaction progress.

The other results are listed elsewhere or left out. The source made the active and inactive calls. Calls come from the whole dose curve.

Aldehyde dehydrogenase 1A1 (Homo sapiens), sequence (P00352 whole entry, looked up): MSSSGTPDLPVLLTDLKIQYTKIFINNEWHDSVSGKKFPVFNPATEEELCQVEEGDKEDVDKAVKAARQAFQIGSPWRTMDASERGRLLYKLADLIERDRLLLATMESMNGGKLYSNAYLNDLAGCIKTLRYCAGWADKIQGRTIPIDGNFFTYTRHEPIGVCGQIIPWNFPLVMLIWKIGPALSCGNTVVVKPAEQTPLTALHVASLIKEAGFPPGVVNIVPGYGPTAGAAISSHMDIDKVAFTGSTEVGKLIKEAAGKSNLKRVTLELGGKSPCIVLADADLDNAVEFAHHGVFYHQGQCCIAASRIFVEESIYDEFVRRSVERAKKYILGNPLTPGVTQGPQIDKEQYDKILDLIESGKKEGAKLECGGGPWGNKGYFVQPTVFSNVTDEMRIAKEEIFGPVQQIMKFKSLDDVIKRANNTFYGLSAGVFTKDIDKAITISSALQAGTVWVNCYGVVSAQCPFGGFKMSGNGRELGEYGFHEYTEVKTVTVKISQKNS

For `C[C@]12CC[C@@H]3C(=CCc4cc(O)ccc43)[C@@H]1CCC2=O`, the Potency is 0.501 µM (active).
